Assay outcomes deposited in PubChem by National Center for Advancing Translational Sciences (NCATS).
An excerpt weighted towards active compounds, which were near 3.7% of everything screened.
ATXN viability = cell viability loss in ATXN counter-screen. S2 cells (HEK-293 line with an ATXN2-luciferase reporter) viability, CellTiter-Fluor protease fluorescence, 24 h. Potency, µM (highest dose often 56.7 µM), usual class: cytotoxic. 400,000 tested, 0.49% active; further: nearly all actives have a fitted effect of over 40% in size
TGFb SMAD3 inh = TGF-b pathway inhibition; Potency, µM (series often up to 46.1 µM), most hits filed as inhibitors; HepG2 CAGA-GFP TGF-b/SMAD3 reporter, GFP fluorescence, 18 h; TGF-beta stimulated, 500 pg/mL final; 410,000 tested, 1.2% active; further: nearly all actives have a fitted effect of over 65% in size
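Using HEPG2 CAGA-GFP reporter cells at 1000 cells/well, we pinned test compounds, stimulated with recombinant TGF-beta (500 pg/mL final) and measured total well GFP after 18 h.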
HepG2 tox-1 = HepG2 cytotoxicity, counter-screen for TGF-b inhibitors | 410,000 tested, 0.76% active | HepG2 CAGA-GFP viability, ATP luminescence, 18 h | Potency, µM (titrated, usually from 46.1 µM), hits mostly cytotoxic | AID 588856
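HepG2 CAGA-GFP cells (1000/well, DMEM with 1% FBS) received compound, then TGF-beta at 500 pg/mL final, and were incubated 18 hours at 37 degrees C. Viability was read by CellTiter-Glo luminescence. Media-only wells were set as complete cell-killing and DMSO as no toxicity.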
GLP-1R inv ag = inverse agonists of human GLP-1 receptor; P43220; HEK293 GLP-1R CRE-luciferase, luminescence, 24 h; GLP-1R form is constitutively active; Potency, µM (series often up to 38.3 µM), hits mostly inhibitors; 410,000 tested, 1.6% active; AID 624417; further: nearly all actives have a fitted effect of over 55% in size
Target sequence (P43220 whole entry, looked up): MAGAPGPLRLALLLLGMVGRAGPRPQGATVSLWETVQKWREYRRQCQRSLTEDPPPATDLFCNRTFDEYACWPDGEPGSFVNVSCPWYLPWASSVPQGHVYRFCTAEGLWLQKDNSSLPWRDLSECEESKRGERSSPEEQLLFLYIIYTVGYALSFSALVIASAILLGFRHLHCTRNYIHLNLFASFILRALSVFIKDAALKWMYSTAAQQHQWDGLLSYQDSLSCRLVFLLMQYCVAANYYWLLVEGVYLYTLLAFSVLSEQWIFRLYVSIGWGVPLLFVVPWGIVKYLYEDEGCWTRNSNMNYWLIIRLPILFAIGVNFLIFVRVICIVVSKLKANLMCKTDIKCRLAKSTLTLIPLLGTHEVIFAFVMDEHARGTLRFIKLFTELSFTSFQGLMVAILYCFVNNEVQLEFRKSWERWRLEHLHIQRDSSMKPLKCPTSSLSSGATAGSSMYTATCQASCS
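Seeding at 200 cells/uL, 12 h culture, 24 hr compound treatment, then luciferase reagent and a luminescence read; cells are HEK293 stably expressing a constitutively active GLP-1R plus cAMP-responsive luciferase.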
GLP1R ag = agonists of human GLP-1 receptor; HEK293 GLP-1R CRE-luciferase, luminescence, 4-6 h; cells express a hypersensitive GLP-1R form; Potency, µM (titrated, usually from 45.6 µM), hits mostly activators; 380,000 tested, 0.007% active; AID 624172
ATXN2 expr inh = inhibitors of ATXN2 expression. 360,000 tested, 0.72% active. Potency, µM (top dose mostly 57 µM), usual class: inhibitors. HEK-293 ATXN2-luciferase reporter, luminescence, 24 h. AID 1745845; further: nearly all actives have a fitted effect of over 55% in size
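qHTS (up to 57 uM final) was run with 24 h compound exposure of reporter cells at 37 °C. Each well was multiplexed: SteadyGlo luminescence measured ATXN2-luciferase expression after a fluorogenic Gly-Phe-AFC viability readout (25 uM final).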
TGFb confirm = TGF-b pathway inhibition, cherry-pick retest; HepG2 CAGA-GFP TGF-b reporter, GFP fluorescence, 18 h; cells stimulated with TGF-beta, 500 pg/mL; Potency, µM (series often up to 46.1 µM), hits mostly inhibitors; shares compounds with TGFb SMAD3 inh; 1,600 tested, 63% active; further: nearly all actives have a fitted effect of over 65% in size
HepG2 tox-2 = counter-screen for TGF-b inhibitors: cytotoxicity in HepG2 cells; HepG2 CAGA-GFP viability, ATP luminescence, 18 h; cells stimulated with TGF-beta, 500 pg/mL; AID 720535; shares compounds with TGFb SMAD3 inh; Potency, µM (series often up to 46.1 µM), hits mostly inhibitors; 1,600 tested, 27% active; further: nearly all actives have a fitted effect of over 70% in size
TGFb CCL64 inh = orthogonal confirmation of TGF-b inhibitors in CCL64 cells; shares compounds with TGFb SMAD3 inh; CCL64 CAGA-GFP reporter, TGF-b stimulated, GFP fluorescence, 18 h; Potency, µM (series often up to 46.1 µM), usual class: inhibitors; 1,600 tested, 41% active; AID 720536; further: nearly all actives have a fitted effect of over 65% in size
COP TGFb inh = TGF-b inhibition validated with COP promoter | HepG2 COP-GFP TGF-b reporter, GFP fluorescence, 18 h; cells stimulated by added recombinant TGF-beta | Potency, µM (titrated, usually from 46.1 µM), actives largely listed as inhibitors | AID 720537 | 1,600 tested, 3% active | shares compounds with TGFb SMAD3 inh; further: nearly all actives have a fitted effect of over 70% in size
A number is an active result; i = inactive; ? = inconclusive; nt = no result given. The call rests on the fitted dose curve; in most records, active means well fitted curve in the direction sought with a large enough effect; inconclusive means small, poorly fitted or top-dose-only effect, or another doubt; inactive means no such curve, though single readings can be large; an effect the other way counts as inactive or inconclusive.

SMILES | ATXN viability | TGFb SMAD3 inh | HepG2 tox-1 | GLP-1R inv ag | GLP1R ag | ATXN2 expr inh | TGFb confirm | HepG2 tox-2 | TGFb CCL64 inh | COP TGFb inh
Cc1ccc(C(=O)CN2CCOCC2)cc1 | nt | i | i | nt | nt | nt | nt | nt | nt | nt
C[C@]12CC[C@H]3[C@@H](CCC4=CC(=O)CC[C@@]43C)[C@H]1CC[C@H]2O | nt | nt | nt | nt | nt | i | nt | nt | nt | nt
O=C(Nc1ccc(Cl)cc1)Nc1ccc(Cl)c(Cl)c1 | ? | 3.2µM | i | ? | i | ? | ? | 21µM | 5.2µM | i
O=C1NC[C@H](CCCCN2C[C@@H](Cc3ccccc3)N(CC3CCCCC3)C(=O)C2=O)N(CCC2CCCCC2)C1=O | ? | nt | nt | i | i | i | nt | nt | nt | nt
CC(=O)OCC12CC(OC(=O)CC(C)C)C(C)=CC1OC1C(O)C(OC(C)=O)C2(C)C12CO2 (configuration not stated) | ? | i | i | i | i | i | 0.01µM | nt | 0.0052µM | i
C[C@H]1C[C@@H](C)C(=O)[C@@H]([C@H](O)CC2CC(=O)NC(=O)C2)C1 | i | 0.71µM | i | ? | i | 1.1µM | 1µM | ? | 0.33µM | i
CCOc1ccc(CCNC(=O)c2cc3c(-c4ccc(OC)c(OC)c4)nn(C)c3s2)cc1OCC | ? | i | i | ? | nt | ? | nt | nt | nt | nt
O=C1NC2C(=CC(O)C(O)C2O)c2cc3c(c(O)c21)OCO3 (configuration not stated) | ? | i | i | i | i | ? | 0.018µM | 0.46µM | 0.073µM | i
Cc1ccc(-c2cc(-c3ccc(C)cc3)[n+](-c3ccccc3)c(-c3ccc(C)cc3)c2)cc1 | nt | 1.3µM | i | ? | i | ? | 1.5µM | 9.2µM | 1.6µM | i
Cc1cc(C)cc(NC(=O)Cn2cc(C(=O)c3cccs3)c3ccccc32)c1 | ? | ? | i | ? | nt | i | nt | nt | nt | nt
O=[N+]([O-])c1oc2ccc3ccccc3c2c1CCO | ? | 4.5µM | i | ? | i | ? | 0.82µM | 1.2µM | ? | i
O=C1NC2C(O)C(O)C(O)C(O)C2c2cc3c(c(O)c21)OCO3 (configuration not stated) | ? | 0.13µM | i | ? | i | i | 0.065µM | ? | 0.18µM | i
O=c1c2ccccc2nc(/C=C/c2ccc([N+](=O)[O-])o2)n1-c1ccc(O)cc1 | 10µM | 2.8µM | i | ? | i | 13µM | ? | 5.8µM | 2.3µM | i
COC(=O)C1=C(c2ccc(OC(F)(F)F)cc2)C[C@@H]2CC[C@H]1N2C(=O)N1CCC(C)CC1 | 28µM | 6.3µM | i | ? | i | ? | 16µM | ? | ? | i
CC#C[C@]1(O)CC[C@H]2[C@@H]3C[C@H](C)C4=CC(=O)CC[C@]4(C)[C@H]3CC[C@@]21C | i | nt | nt | nt | nt | i | nt | nt | nt | nt
COc1ccc(C[C@H]2NC[C@H](O)[C@H]2OC(C)=O)cc1 | ? | 0.22µM | i | i | i | 0.1µM | 0.073µM | 0.65µM | 0.1µM | i
